In the library only some 13% were active in any assay of this set; here they are far more common.
USP10 inh: inhibitors of human USP10 deubiquitinase; 47,000 compounds, 1.1% hits; Ubiquitin carboxyl-terminal hydrolase 10 (Homo sapiens), Q14694; inhibition, % at 20 µM; AID 1645856, 2021; purified USP10, Ub-rhodamine fluorescence, 60 min
USP7 inh: inhibitors of human USP7 deubiquitinase; Ubiquitin carboxyl-terminal hydrolase 7 (Homo sapiens), Q93009; purified USP7, Ub-rhodamine cleavage fluorescence; inhibition, % at 20 µM; 47,000 compounds, 0.3% hits; AID 1645854, 2021
UCHL1 block: inhibitors of human UCHL1 deubiquitinase; purified UCHL1, Ub-rhodamine cleavage fluorescence; inhibition, % at 20 µM; 47,000 compounds, 0.2% hits; AID 1645859, 2021
USP30 block: inhibitors of human USP30 deubiquitinase; 47,000 compounds, 5.3% hits; Ubiquitin carboxyl-terminal hydrolase 30 (Homo sapiens), Q70CQ3; purified USP30, Ub-rhodamine cleavage fluorescence; inhibition, % at 25 µM; AID 1645860, 2021
USP8 inh: inhibitors of human USP8 deubiquitinase. Ubiquitin carboxyl-terminal hydrolase 8 (Homo sapiens), P40818. purified USP8, Ub-rhodamine cleavage fluorescence, 30 min. inhibition, % at 20 µM. 47,000 compounds, 4.2% hits
USP17 block: inhibitors of human USP17 deubiquitinase; Ubiquitin carboxyl-terminal hydrolase 17-like protein 5 (Homo sapiens), A8MUK1; purified USP17, Ub-rhodamine cleavage fluorescence, 3 h; inhibition, % at 50 µM; 47,000 compounds, 6.5% hits
Target sequence (A8MUK1 whole entry, looked up): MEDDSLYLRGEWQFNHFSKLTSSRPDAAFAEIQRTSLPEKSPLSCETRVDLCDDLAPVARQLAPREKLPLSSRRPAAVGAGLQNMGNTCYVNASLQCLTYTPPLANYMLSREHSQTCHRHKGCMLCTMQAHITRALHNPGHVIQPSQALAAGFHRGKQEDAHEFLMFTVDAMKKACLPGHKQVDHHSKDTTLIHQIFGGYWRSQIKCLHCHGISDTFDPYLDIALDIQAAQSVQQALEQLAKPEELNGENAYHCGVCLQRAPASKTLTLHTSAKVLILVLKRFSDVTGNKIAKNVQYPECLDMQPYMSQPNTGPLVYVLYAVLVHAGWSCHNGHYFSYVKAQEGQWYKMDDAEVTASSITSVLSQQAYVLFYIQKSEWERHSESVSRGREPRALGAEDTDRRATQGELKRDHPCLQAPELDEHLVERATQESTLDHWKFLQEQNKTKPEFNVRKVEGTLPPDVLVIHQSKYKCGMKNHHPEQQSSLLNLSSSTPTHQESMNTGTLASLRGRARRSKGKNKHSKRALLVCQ
Hits are given with their value. No stated cut-off is given here; in the data, active means inhibition above about 30%; inactive means the rest.

How did CC(C)CCCCCCCCCCC(=O)N(C)[C@H](CO)C(=O)N[C@H](C)C(=O)NCC(=O)N(C)C1C(=O)N[C@@H](C)C(=O)NC(C(=O)O)Cc2ccc(O)c(c2)-c2cc1ccc2O (some centres not stated) do in these assays?
USP10 inh: 60.4; USP7 inh: inactive; UCHL1 block: inactive; USP30 block: 33.2; USP8 inh: inactive; USP17 block: inactive

How did Cc1ccccc1CNC(=O)c1cccc(-c2cnc(N3CCCC3)nc2)c1 do in these assays?
USP10 inh: inactive; USP7 inh: inactive; UCHL1 block: inactive; USP30 block: 32; USP8 inh: inactive; USP17 block: inactive

How did COc1ccc(/C=C/c2cc(OC)cc(=O)o2)cc1 do in these assays?
USP10 inh: inactive; USP7 inh: inactive; UCHL1 block: inactive; USP30 block: 32.3; USP8 inh: inactive; USP17 block: 30.1

What do the screens show for `Cc1cn2nnc(C(=O)NC3CCc4ccccc43)c2c(=O)[nH]1` (configuration not stated)?
USP10 inh: inactive; USP7 inh: inactive; UCHL1 block: inactive; USP30 block: inactive; USP8 inh: 64; USP17 block: inactive

How did O=C(c1cn2cc(Cl)ccc2n1)N1CCN(c2ccccn2)CC1 do in these assays?
USP10 inh: inactive; USP7 inh: inactive; UCHL1 block: inactive; USP30 block: inactive; USP8 inh: inactive; USP17 block: inactive

What do the screens show for `Cc1ccccc1-c1nnc2sc(COc3ccc(Cl)cc3)nn12`?
USP10 inh: inactive; USP7 inh: inactive; UCHL1 block: inactive; USP30 block: 80.0; USP8 inh: 30.9; USP17 block: 68.4

How did COc1cc(C(=O)N2C[C@@H](O)[C@H](N3CCCC3)C2)nc(OC)n1 do in these assays?
USP10 inh: inactive; USP7 inh: inactive; UCHL1 block: inactive; USP30 block: inactive; USP8 inh: inactive; USP17 block: inactive

How did CN(Cc1ccccc1)S(=O)(=O)c1ccc2[nH]cc(C(=O)NCc3cccs3)c(=O)c2c1 do in these assays?
USP10 inh: inactive; USP7 inh: inactive; UCHL1 block: inactive; USP30 block: inactive; USP8 inh: inactive; USP17 block: 60

How did CC(C)(C)OC(=O)N1CCN(C(=O)Cn2c(=O)nc(-c3ccccc3)c3ccccc32)CC1 do in these assays?
USP10 inh: inactive; USP7 inh: inactive; UCHL1 block: inactive; USP30 block: 59; USP8 inh: inactive; USP17 block: 33

What do the screens show for `O=C(CC1C=CCC1)N1CCC(c2ccc(Nc3ccc(F)cn3)cn2)CC1` (configuration not stated)?
USP10 inh: inactive; USP7 inh: inactive; UCHL1 block: inactive; USP30 block: inactive; USP8 inh: inactive; USP17 block: 32.2

How did O=c1ccnc(Nc2cccc3ccccc23)[nH]1 do in these assays?
USP10 inh: inactive; USP7 inh: inactive; UCHL1 block: inactive; USP30 block: inactive; USP8 inh: 48.7; USP17 block: inactive

How did O=C(NCc1ccc(F)cc1F)c1c(O)c2cnn(-c3ccc(F)cc3)c2[nH]c1=O do in these assays?
USP10 inh: inactive; USP7 inh: inactive; UCHL1 block: inactive; USP30 block: inactive; USP8 inh: inactive; USP17 block: inactive

Results for Cc1c(O)c(O)c(O)c(C=O)c1C=O ?
USP10 inh: inactive; USP7 inh: inactive; UCHL1 block: inactive; USP30 block: 70.5; USP8 inh: inactive; USP17 block: 61.9

Results for O=C(Nc1noc(-c2ccccc2)n1)c1ccc(Br)cc1 ?
USP10 inh: inactive; USP7 inh: inactive; UCHL1 block: inactive; USP30 block: inactive; USP8 inh: 38; USP17 block: inactive

What do the screens show for `COc1ccc(NC(=O)c2cc(-c3ccncc3)n(-c3ccc(F)cc3)n2)cc1OC`?
USP10 inh: inactive; USP7 inh: inactive; UCHL1 block: inactive; USP30 block: inactive; USP8 inh: inactive; USP17 block: inactive

How did COc1ccc(-n2cc(C(=O)NCc3ccc4c(c3)OCO4)c3ccccc3c2=O)cc1 do in these assays?
USP10 inh: inactive; USP7 inh: inactive; UCHL1 block: inactive; USP30 block: 53.5; USP8 inh: inactive; USP17 block: inactive

Results for Cc1nc(Nc2ncccc2C)cc(C2CCCN2S(C)(=O)=O)n1 (configuration not stated) ?
USP10 inh: inactive; USP7 inh: inactive; UCHL1 block: inactive; USP30 block: inactive; USP8 inh: inactive; USP17 block: inactive

Results for Cc1ccc(S(=O)(=O)c2cnc3ccccc3c2N2CCCC2)cc1 ?
USP10 inh: inactive; USP7 inh: inactive; UCHL1 block: inactive; USP30 block: inactive; USP8 inh: inactive; USP17 block: inactive

How did O=C(CSc1ccc(-c2ccccc2)nn1)Nc1ccc(F)c([N+](=O)[O-])c1 do in these assays?
USP10 inh: inactive; USP7 inh: inactive; UCHL1 block: inactive; USP30 block: inactive; USP8 inh: inactive; USP17 block: inactive

Results for CCn1c(-c2cc(NC(=O)C3CCCO3)n[nH]2)cc2c(OC)cccc21 (configuration not stated) ?
USP10 inh: inactive; USP7 inh: inactive; UCHL1 block: inactive; USP30 block: inactive; USP8 inh: inactive; USP17 block: inactive

How did Cc1ccc(-n2nnc3c(=O)n(CC(=O)Nc4cc(C)on4)cnc32)cc1 do in these assays?
USP10 inh: inactive; USP7 inh: inactive; UCHL1 block: inactive; USP30 block: inactive; USP8 inh: inactive; USP17 block: 32

Results for Cn1ncc2c(NCc3ccccc3)nc(N3CCCCC3)nc21 ?
USP10 inh: inactive; USP7 inh: inactive; UCHL1 block: inactive; USP30 block: inactive; USP8 inh: inactive; USP17 block: inactive

Results for CCN1CCc2c(OCC(=O)Nc3cc(C(F)(F)F)ccc3Cl)cccc2C1=O ?
USP10 inh: inactive; USP7 inh: inactive; UCHL1 block: inactive; USP30 block: 98; USP8 inh: inactive; USP17 block: 74

How did COCCn1cnc2c(-c3ccccc3)cn(CC(=O)NC3CCCC3)c2c1=O do in these assays?
USP10 inh: inactive; USP7 inh: inactive; UCHL1 block: inactive; USP30 block: inactive; USP8 inh: inactive; USP17 block: inactive

What do the screens show for `CCc1nc(-c2ccc3c(c2)CCN3C(=O)c2ccccn2)no1`?
USP10 inh: inactive; USP7 inh: inactive; UCHL1 block: inactive; USP30 block: inactive; USP8 inh: inactive; USP17 block: inactive

Results for COc1cccc(N2CC(NS(=O)(=O)c3ccc4ccccc4c3)CC2=O)c1 (configuration not stated) ?
USP10 inh: inactive; USP7 inh: inactive; UCHL1 block: inactive; USP30 block: 33.5; USP8 inh: inactive; USP17 block: inactive
